PubChem BioAssay (NCATS)
Inconclusive results are not listed. Calls of active or inactive are those of the source. Calls come from the whole dose curve; as a rule, active = well fitted activation curve with a large enough effect in the main read-out, with a control signal flat (not every such curve was filed as active); inconclusive = small, poorly fitted or top-dose-only effect, or effect the other way, or a change in a side signal; inactive = flat fitted curve, though single readings scatter.

biological target: 3',5'-cyclic-AMP phosphodiesterase 4B (Homo sapiens) (UniProt Q07343); assay: qHTS Assay for Inhibitors of PDE-IV (AID 607); conditions: HEK293 ACTOne CNG channel cells, membrane potential fluorescence; series mostly up to 22.9 µM
Text: NIH Chemical Genomics Center [NCGC]
NIH Molecular Libraries Screening Centers Network [MLSCN]
The cyclic nucleotide phosphodiesterases (PDEs) are proteins that catalyze hydrolysis of 3', 5'-cyclic nucleotides, such as cyclic adenosine monophosphate (cAMP) and cyclic guanosine monophosphate (cGMP), to their corresponding 5'-nucleotide monophosphates. These enzymes play an important role in controlling cellular concentrations of cyclic nucleotides and have a central role in a variety of intracellular signaling events. cAMP PDEs are emerging as a promising class of drug targets in asthma and cardiovascular disease therapeutic areas.
There are no commercially available cell-based screening assays for PDE inhibitors: currently biochemical assays are done using pure substrates (cAMP or cGMP) and purified recombinant PDE enzymes. As with other biochemical screens on intracellular targets, false positives and false negatives may result from issues involving cell membrane permeability, cellular metabolism, and the like.
Here we report the development of a cell-based screening assay for cAMP phosphodiesterase (PDE) inhibitors. The assay is based on the BD ACTOne# technology (BD Biosciences) which utilizes a modified cyclic nucleotide-gated channel (CNG) to monitor intracellular cAMP changes in live cells. The CNG channel is localized on the plasma membrane, and opens when the intracellular cAMP level increases, resulting in ion flux and cell membrane depolarization. The influx of cations through the CNG channel can be quantified using membrane potential (MP) dyes. We modified the BD ACTOne technology to allow the detection of PDE inhibitors, and performed an inhibitor screen for PDE-IV, which is expressed endogenously in HEK293 cells. We optimized this assay in homogeneous 1536-well plate assay format for high throughput screening.
NCGC Assay Protocol Summary:
The medium contained 10% FBS (Invitrogen), 2 mM L-glutamine, and 250 ug/ml G418 (Cellgro) and 1 ug/ml puromycin (Clontech). ACTOneTM parental cells (BD Biosciences) were maintained in the same medium without puromycin.
The activity of the CNG channel was measured by BD ACTOneTM membrane potential dye kit (BD Biosciences). Forskolin, a positive control for cAMP activation and RO 20-1724, a PDE inhibitor, were both purchased from Sigma and solublized in DMSO.
Sequence,Parameter,Value,Description
1,Reagent,3 uL,1000 cells/well 1536 TC treated Black plate
3,Compound,0.5 uL,Kalypsys dispense RO 20-1724 100 uM final [A]
4,Reagent,3 uL,BD membrane potential dye
6,Compound,23 nL,Final concentration was 0.7nM to 22.9uM
8,Detector,EX 535 / EM 590 [B],Envision
Footnotes: [A] The stock 2 mM RO 20-1724 PDE inhibitor was made in 10 % DMSO. Parental cell line received 10 uM forskolin + 100 uM RO. [B] Envsion settings: Bottom Excitation 535/20 nm top emission 590/20, gain of 150 and 5 flashes per well.
Keywords: PDE, PDE-IV, cytotoxicity, flourescence, MLSMR, MLSCN, NIH Roadmap, qHTS, NCGC

3',5'-cyclic-AMP phosphodiesterase 4B (Homo sapiens), sequence (Q07343 whole entry, looked up): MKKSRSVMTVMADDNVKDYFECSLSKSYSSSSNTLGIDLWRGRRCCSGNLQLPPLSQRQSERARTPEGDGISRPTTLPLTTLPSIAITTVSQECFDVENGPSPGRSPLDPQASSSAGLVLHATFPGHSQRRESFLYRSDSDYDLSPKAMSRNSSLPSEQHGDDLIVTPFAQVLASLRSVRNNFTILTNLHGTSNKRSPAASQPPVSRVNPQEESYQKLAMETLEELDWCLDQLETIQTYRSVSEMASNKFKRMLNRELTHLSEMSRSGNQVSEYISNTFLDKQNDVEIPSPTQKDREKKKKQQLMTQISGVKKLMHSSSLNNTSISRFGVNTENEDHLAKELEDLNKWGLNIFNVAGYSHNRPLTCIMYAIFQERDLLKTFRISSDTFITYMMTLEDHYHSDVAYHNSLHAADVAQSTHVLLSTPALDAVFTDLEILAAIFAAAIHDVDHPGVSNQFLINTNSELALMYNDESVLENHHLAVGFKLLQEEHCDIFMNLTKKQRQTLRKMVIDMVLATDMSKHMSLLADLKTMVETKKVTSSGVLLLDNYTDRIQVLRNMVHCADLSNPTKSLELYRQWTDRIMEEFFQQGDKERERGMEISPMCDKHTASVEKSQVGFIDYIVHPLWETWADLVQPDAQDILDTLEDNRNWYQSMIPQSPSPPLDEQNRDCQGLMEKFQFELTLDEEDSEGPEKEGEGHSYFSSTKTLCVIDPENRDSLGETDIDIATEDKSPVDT

Potency, inactive:
Cn1ccnc1C[C@@](C)(O)c1ccccc1, C=CCN1CCc2c(cc(O)c(O)c2Cl)[C@H](c2ccccc2)C1, CN1CCc2c(cc(O)c(O)c2Cl)[C@H](c2cccc(Cl)c2)C1, CCc1cccc2c3c([nH]c12)[C@](CC)(CC(=O)O)OCC3, Cn1c(=O)c2[nH]c(CSCc3ccccc3)nc2n(C)c1=O, C[Si](C)(c1ccc(C(=O)O)cc1)c1ccc(C(=O)O)cc1, CC(C)Cn1cnc2c(Sc3c([N+](=O)[O-])ncn3C)nc(N)nc21, O=C(O)C[C@H](NC(=O)CP(=O)(O)O)C(=O)O.[NH-][C@@H]1CCCC[C@@H]1[NH-].[Pt], COc1ccc2c(Cc3c4ccccc4cc4ccccc34)cncc2c1O, c1ccc2sc(SCCSc3nc4ccccc4s3)nc2c1, NC(=O)NCCS[C@H]1CCCC[C@@H]1O, N#Cc1c(NC(=O)CCC(=O)O)ccc2ccccc12, O=C1CCC(c2ccccc2)(c2ccccc2)CC1, CC(C)(CCC(C)(C)c1ccccc1)c1ccccc1, CCN=C(N)CSS(=O)(=O)O, O=C(O)[C@@H](O)c1ccc(F)cc1, CC(C)N(Cc1ccccc1)S(=O)(=O)c1n[nH]c(C(C)(C)C)n1, N#[N+]c1ccc(Nc2ccccc2)cc1, Nc1nc2c(ncn2[C@H]2CC[C@@H](CO)O2)c(=O)n1C(=O)c1ccccc1, O[C@@H](COc1ccc(Cl)cc1Cl)CN1CCCC1, O=C1C[C@H]2OCC=C3CN4CC[C@@]5(C(=O)O)[C@H](N1)[C@H]2[C@H]3C[C@H]45, O=C(O)c1cccc(C(=O)O)c1S(=O)Cc1ccccc1 (stereo not given), O=C(O)c1cc(C(=O)O)cc(N2C(=O)c3ccccc3C2=O)c1, O=C(O)c1c(Cl)c(Cl)c(Cl)c(Cl)c1C(=O)Nc1ccc2cn[nH]c2c1, C[C@@H](C(=O)O)c1ccc(C[C@@H]2CCCC2=O)cc1, O=C(Cn1ccc(=O)[nH]c1=O)Nc1ccc(C(=O)O)c(O)c1, O=C(O)[C@@H]1CS[C@@]2(CCCN(Cc3ccccc3)C2)N1, CC(C)CN=C(N)N=C(N)N, Clc1ccc2c(NCCNC3CCCCC3)ccnc2c1, NNC(=O)[C@@H](O)[C@H](O)C(=O)NN, CN1CCN(CCCN)CC1, NS(=O)(=O)c1ccc(NCc2nc3ccccc3[nH]2)cc1, O=C(C[C@@H]1C=Cc2ccccc2N1C(=O)c1ccccc1)c1ccccc1, Cc1cc(=O)[nH]c(/N=C(\N)Nc2ccc(Cl)cc2)n1, FC(F)(F)c1nc2nc(Cl)c(Cl)nc2n1CCCN1CCOCC1, O=C(O)c1ccccc1/C=N\N=C1c2ccccc2-c2ccccc21, CN(C)CCCNc1ncnc2nc[nH]c12, CCOC(=O)C1=C(C)NC(=O)N[C@@H]1c1coc2cc(C)cc(C)c2c1=O, Nc1ncnc2c1ncn2[C@H]1O[C@@H](C(=O)OCCO)[C@@H](O)[C@H]1O, N#CC(=NCCO)C1=C(O)c2ccccc2C1=O
